PINK1 modulator = A Quantitative High throughput Screen to Identify Chemical Modulators of PINK1 Expression; PINK1 immunofluorescence, high-content cytometry, 24 h; Potency, µM (top dose mostly 76.6 µM), inactives show at the top dose activation (PINK1 increase), most hits filed as activators; 0.2% of 410,000 active; AID 624263, 2012; active means well fitted activation curve with a large enough effect; inconclusive means small, poorly fitted or top-dose-only effect; cell line not stated here; further: % of control where 0% means no effect; nearly all actives have a fitted effect of over 65% in size
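Stable cell line treated 24 h with compounds at 5 concentrations (CCCP controls), then fixed and immunostained for PINK1 plus nuclear and cell stains; PINK1 immunofluorescence quantified by laser-scanning microplate cytometry.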
KB-3-1 cytotox = qHTS assay for MDR1-selective chemotherapeutics: Primary screen using the parental adenocarcinoma cell KB-3-1. KB-3-1 viability, CellTiter-Glo ATP luminescence, 72 h. 1.4% of 400,000 active. Potency, µM (series often up to 46.1 µM), actives largely listed as cytotoxic; further: on the % scale 0 is the no-effect control and ±100 the full control effect; nearly all actives have a fitted effect of over 60% in size
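Cytotoxicity in the drug-sensitive parental line KB-3-1 was scored as loss of CellTiter-Glo luminescence following 72 h incubation with compound. Values come from curve fitting of normalized concentration-response data.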
MCF10A rerep = A quantitative high throughput screen for small molecules that induce DNA re-replication in MCF 10a normal breast cells. MCF 10A DNA re-replication, Hoechst nuclear intensity, 48 h. Potency, µM (highest dose often 46.1 µM), for the others: top-dose activity, positive = re-replication, most hits filed as activators. 2.9% of 350,000 active. AID 624296, 2012; further: % of control where 0% means no effect; nearly all actives have a fitted effect of over 50% in size
TSG101-PTAP inh = qHTS Assay for Iinhibitors of HIV-1 Budding by Blocking the Interaction of PTAP/TSG101. AID 493005, 2010. Potency, µM (highest dose often 115 µM), inactives show at the top dose activity change, negative = inhibition, usual class: inhibitors. Fluorescence polarization, FITC-PTAP peptide / Tsg101 binding. 340,000 tested, under 10 active; active means well fitted inhibition curve with a large enough effect in the main read-out, with a control signal flat, not every such curve was filed as active; inconclusive means small, poorly fitted or top-dose-only effect, or effect the other way, or a change in a side signal; inactive means no such curve, though single readings can be large or run the other way; further: % of control where 0% means no effect
Target sequence (Q99816 whole entry, looked up): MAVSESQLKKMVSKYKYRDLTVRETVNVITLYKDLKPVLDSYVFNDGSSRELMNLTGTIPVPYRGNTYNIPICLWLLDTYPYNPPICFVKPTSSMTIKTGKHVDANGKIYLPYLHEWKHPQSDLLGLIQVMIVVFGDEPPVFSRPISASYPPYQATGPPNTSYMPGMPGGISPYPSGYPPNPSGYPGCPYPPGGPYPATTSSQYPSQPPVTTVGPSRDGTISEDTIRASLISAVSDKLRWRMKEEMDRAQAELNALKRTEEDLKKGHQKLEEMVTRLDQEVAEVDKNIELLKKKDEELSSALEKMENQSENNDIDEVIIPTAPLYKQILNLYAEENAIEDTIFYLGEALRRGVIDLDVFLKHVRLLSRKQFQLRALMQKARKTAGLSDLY
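FP read-out: FITC-PTAP peptide, 50 nM final, binding Tsg101 binding domain, 10 uM final; 20 min, r.t.; 10 mM HEPES pH 7.5, 0.15 M NaCl, 0.01% Tween 20, 3 mM EDTA, 0.1 mM TCEP.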
KB-V1 cytotox = qHTS assay for MDR1-selective chemotherapeutics: Primary screen using the drug-selected MDR subline cells KB-V1. KB-V1 MDR cells viability, CellTiter-Glo, 72 h. Potency, µM (series often up to 46.1 µM), most hits filed as cytotoxic. 3.4% of 400,000 active. AID 1347076, 2019; further: on the % scale 0 is the no-effect control and ±100 the full control effect; nearly all actives have a fitted effect of over 60% in size
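qHTS viability screen in drug-selected KB-V1 MDR cells: 72 h compound treatment at 37 degrees C, ATP luminescence end point.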
SW480 rerep = A quantitative high throughput screen for small molecules that induce DNA re-replication in SW480 colon adenocarcinoma cells; Potency, µM (doses to about 46.1 µM), inactives show at the top dose re-replication activation, usual class: activators; SW480 DNA re-replication, Hoechst DNA content imaging, 48 h; 1.8% of 340,000 active; further: % of control where 0% means no effect; nearly all actives have a fitted effect of over 55% in size
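Per well, 250 cells were exposed to pinned compound for 48 hr. Nuclear DNA was visualised with Hoechst (40 min, 37 C) and total object intensity recorded by fluorescence scanning.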
Active calls of the source: *; i = inactive; ? = inconclusive; . = no result given; [ ] = remark or other dose. The list is not random: actives were taken first. Their share in the collection is about 6.8%. Unless noted, the call rests on the fitted dose curve; in most records, active means well fitted curve in the direction sought with a large enough effect; inconclusive means small, poorly fitted or top-dose-only effect, or another doubt; inactive means no such curve, though single readings can be large; an effect the other way counts as inactive or inconclusive. Potency means the concentration at half of the fitted maximal effect.

SMILES	PINK1 modulator	KB-3-1 cytotox	MCF10A rerep	TSG101-PTAP inh	KB-V1 cytotox	SW480 rerep
CC(C)(c1ccccc1)c1ccc(OCC(O)CN2CCCC2)cc1 (stereo not given)	7%	?	?	-1%	i	16µM*
Nc1ccc2c(c1)C(=O)c1ccccc1-2	3%	i	1%	-1%	i	?
COC(=O)c1cccc(NC(=O)C23CC4CC(C2)CC(n2cncn2)(C4)C3)c1	6%	i	-2%	-5%	21µM*	-10%
COC(=O)/C=C\C(C#N)(C#N)N=Cc1ccc(OC)cc1	2%	?	13µM*	-2%	i	6.5µM*
COc1ccc(OC)c2[nH]c(=O)c(CCNC(=O)C(C)C)cc12	1%	i	-5%	1%	i	3%
C=CCSc1nnc(NC(=O)CSc2nc(CCC)cc(=O)[nH]2)s1	-1%	?	-3%	-2%	21µM*	0%
CCc1nc2cc(C(=O)N3CCC[C@H]3C(=O)OC)cc(NC(=O)c3ccccc3OC)c2n1C	0%	.	.	.	.	.
COc1ccc(S(=O)(=O)N2CCCCC2)cc1NC(=O)CN(Cc1ccco1)Cc1ccco1	0%	i	21µM*	1%	?	-6%
CN(Cc1ccccc1)S(=O)(=O)c1ccc(Cl)c(C(=O)N2CCC2)c1	0%	i	18%	-1%	16µM*	2%
CCN1CCN(CCCNC(=O)c2ccc(/C=C3/Sc4ccccc4N(Cc4ccccc4F)C3=O)cc2)CC1	-1%	?	15µM*	-4%	i	16µM*
O=C(CSc1ccc(F)cc1)NC12CC3CC(CC(C3)C1)C2	4%	i	-2%	-14%	i	4%
COC(=O)C1=C(C)NC(C)=C(C(=O)OC)C1c1cc2cc(C)ccc2[nH]c1=O	2%	i	24%	-4%	i	0%
CCCC(=O)N1CCN(c2ccc(NC(=O)c3ccc([N+](=O)[O-])o3)cc2Cl)CC1	0%	?	1.8µM*	0%	?	17%
CCCOC(=O)C(=O)NNc1ccccc1	1%	?	21%	0%	i	7%
CCOCCn1c(=O)c2c(nc3n2CCN3c2ccc(C)c(C)c2)n(C)c1=O	1%	i	.	.	i	.
Cc1cc(C(=O)N/N=C/c2ccco2)c2ccccc2n1	?	i	?	-2%	i	?
Cc1noc(C)c1C(=O)N1CCC2(CC1)CCN(C(c1ccccc1)c1ccccc1)CC2	0%	.	.	.	.	.
CC(C)[C@H](NC(=O)c1ccccc1F)C(=O)NC1CCCCCCC1	6%	.	18µM*	0%	.	-3%
CCn1c(SCC(=O)NC2CCCCC2C)nnc1-c1ccc(OC)cc1 (stereo not given)	-2%[38.3 µM]	i	-3%	3%	2.6µM*	1%
Cc1cccc(NC(=S)NC2CC3CCCC(C2)N3CC(C)C)c1C (stereo not given)	-2%	i	13%	-5%	21µM*	11%
COc1ccc(C(=O)N2CCN(c3cccc(Cl)c3)CC2)cc1S(=O)(=O)NC1CC1	5%	?	23µM*	-1%	i	24%
CC12CCC(C(=O)NNc3ccccc3)(C(=O)C1=O)C2(C)C (stereo not given)	-1%	i	16µM*	-7%	i	-1%
O=C(Cc1ccccc1)Nc1nnc(SCC(=O)NC2CCCC2)s1	9%	i	-1%	1%	i	-3%
c1ccc(-c2nc(-c3nccc4ccccc34)oc2-c2ccccc2)cc1	8%	i	?	3%	i	7.3µM*
COc1ccc(OC)c(CNS(=O)(=O)c2cc(-c3onc(C)c3C)ccc2C)c1	1%	.	.	.	.	.
SMILES	PINK1 modulator	KB-3-1 cytotox	MCF10A rerep	TSG101-PTAP inh	KB-V1 cytotox	SW480 rerep
COc1ccc(CNC(=O)CCC2N=C3c4ccccc4N=C(SCc4cccc(F)c4)N3C2=O)cc1 (stereo not given)	3%	i	.	.	i	.
CCOc1cc(C(=S)N2CCOCC2)ccc1OC	3%[38.3 µM]	i	13µM*	-3%	i	1%
COc1ccc2c(c1)c1c(c(=O)n(-c3ccc(C)cc3)c(=O)n1CC(=O)N1CCCC1)n2C	1%	.	.	.	.	.
CCc1ccc(/C=N/NC(=O)c2cc(-c3ccncc3)nc3ccccc23)s1	5%	4.6µM*	1µM*	-6%	i	3.7µM*
N#CC1=C(N)OC2=C(CC/C2=C\c2ccccc2)C1c1ccccc1 (stereo not given)	?	?	5.8µM*	?	?	15µM*
COc1ccccc1N1CCN(c2ncnc3c2cnn3-c2cc(Cl)ccc2C)CC1	1%	i	.	.	?	.
CC(C)c1cnc2c(c1SCc1cccc(C(F)(F)F)c1)c(=O)n(C)c(=O)n2C	1%	.	.	.	.	.
O=C(Cc1ccc(-c2ccccc2)cc1)NNC(=S)NCc1ccco1	0%	i	?	-4%	8.2µM*	1%
O=C1CCCC2=C1C1(CCS(=O)(=O)C1)N=C(Nc1nc3ccccc3o1)N2 (stereo not given)	.	i	.	.	i	.
Cc1c(NC(=O)COC(=O)C23CC4CC(CC(O)(C4)C2)C3)c(=O)n(-c2ccccc2)n1C	2%	i	-3%	2%	i	-10%
Cc1cc(C)n2ncc(C(=O)NC(C)C)c2n1	.	i	.	.	i	.
COc1ccccc1NC(=O)N1CCN(c2ccnc3cc(Cl)ccc23)CC1	0%	i	-7%	-3%	i	-6%
NS(=O)(=O)c1ccc(-c2ccc(C=C3C(=O)c4ccccc4C3=O)o2)cc1	1%	i	1%	-1%	?	-6%
O=C(OCc1ccc(COC(=O)c2ccc(O)cc2)cc1)c1ccc(O)cc1	2%	i	14%	1%	i	2%
Cc1ccc(S(=O)(=O)N2CCCCC2)cc1C(=O)NCCc1ccccc1	0%	i	19%	1%	?	-1%
N#CC1=C(N)Oc2c(ccc3ccccc23)C1c1cccs1 (stereo not given)	1%	0.89µM*	?	-4%	5µM*	0.56µM*
